Screens: PubChem BioAssay, National Center for Advancing Translational Sciences (NCATS)
Shown are actives, neighbours in structure and some others; about 10% of the full set was active somewhere.
NIH3T3 tox – cytotoxic compounds in NIH 3T3 cells; NIH 3T3 viability, CellTiter-Glo ATP luminescence, 48-72 h; Potency, µM (series often up to 96.7 µM), hits mostly inhibitors; 94,000 tested, 4.3% active; note: nearly all actives have a fitted effect of over 55% in size
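ATP-dependent luminescence (CellTiter-Glo) served as the viability signal for NIH 3T3 cells treated with compound for 48 or 72 hr at 37 °C.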
GPT2 inhibitor – blocks human glutamate pyruvate transaminase 2. AID 1671188. Potency, µM (titrated, usually from 57.7 µM), hits mostly inhibitors. Recombinant GPT2, coupled pyruvate oxidase/HRP Amplex Red fluorescence. 100,000 tested, 0.25% active; note: nearly all actives have a fitted effect of over 60% in size
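GPT2 10ng/uL, a-KG 250uM, L-Ala 2mM, HEPES pH7.5 + 0.0001% Tween; 30 min RT. Then Amplex mix (PO/HRP/ThPP), 30 min RT dark, fluorescence. AOA 50uM used as positive control.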
Luciferase inh – Photinus pyralis luciferase inhibition | P08659 | purified P. pyralis luciferase, luminescence, biochemical | Potency, µM (top dose mostly 115 µM), actives largely listed as inhibitors | 76,000 tested, 2.5% active | AID 1347043; note: nearly all actives have a fitted effect of over 65% in size
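Luminescence read by CCD imager after adding enzyme (10nM final) to wells holding compound, titrated in qHTS. Substrates 10uM each D-luciferin and ATP; buffer 50mM Tris acetate pH 7.5, 10mM Mg acetate, Tween-20, BSA.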
hNpr1 antagonist – blocks ANP-stimulated signaling of human Npr1 receptor. P16066. HEK293 hNpr1 GloSensor cGMP, ANP-stimulated luminescence. Potency, µM (top dose mostly 46.3 µM), hits mostly inhibitors. 76,000 tested, 1.6% active. AID 1347048; calls by dose curve; note: nearly all actives have a fitted effect of over 60% in size
Target sequence (P16066 whole entry, looked up): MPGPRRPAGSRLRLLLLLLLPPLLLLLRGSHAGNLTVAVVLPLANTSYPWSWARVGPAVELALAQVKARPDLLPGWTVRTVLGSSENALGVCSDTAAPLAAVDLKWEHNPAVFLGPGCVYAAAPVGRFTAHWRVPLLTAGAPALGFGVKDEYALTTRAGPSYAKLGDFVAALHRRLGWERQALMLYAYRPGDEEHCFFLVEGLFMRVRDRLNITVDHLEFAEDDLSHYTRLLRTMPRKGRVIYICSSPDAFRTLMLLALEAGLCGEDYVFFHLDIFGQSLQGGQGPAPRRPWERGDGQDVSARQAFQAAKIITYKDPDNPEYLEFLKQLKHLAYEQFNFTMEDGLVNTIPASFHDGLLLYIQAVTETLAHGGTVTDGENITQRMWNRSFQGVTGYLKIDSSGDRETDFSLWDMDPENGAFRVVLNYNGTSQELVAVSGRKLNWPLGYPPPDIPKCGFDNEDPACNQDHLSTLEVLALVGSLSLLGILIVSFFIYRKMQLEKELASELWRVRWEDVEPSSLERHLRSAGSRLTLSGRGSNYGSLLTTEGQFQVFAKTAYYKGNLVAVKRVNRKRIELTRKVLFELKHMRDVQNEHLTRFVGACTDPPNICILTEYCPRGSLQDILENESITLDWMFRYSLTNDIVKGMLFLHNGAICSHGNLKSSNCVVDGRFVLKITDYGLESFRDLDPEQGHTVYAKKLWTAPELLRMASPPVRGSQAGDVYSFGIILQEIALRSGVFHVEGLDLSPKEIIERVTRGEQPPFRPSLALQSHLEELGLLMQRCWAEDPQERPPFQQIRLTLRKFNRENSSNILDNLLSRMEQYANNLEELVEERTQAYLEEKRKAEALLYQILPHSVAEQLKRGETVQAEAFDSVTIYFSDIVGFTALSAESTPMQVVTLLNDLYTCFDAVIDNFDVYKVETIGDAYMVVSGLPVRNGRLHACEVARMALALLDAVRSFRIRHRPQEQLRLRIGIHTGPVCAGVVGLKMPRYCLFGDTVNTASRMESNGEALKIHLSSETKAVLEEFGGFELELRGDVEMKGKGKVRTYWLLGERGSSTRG
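HEK293 cells stably expressing human Npr1 and cGMP GloSensor pGS-40F, loaded 2 h with 2% GloSensor reagent, given compound 30 min at room temperature. Luminescence read before and 20 min after 0.1 nM hNppA.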
HEK293 tox – HEK 293 cell cytotoxicity. HEK 293 viability, ATP luminescence (CellTiter-Glo), 48-72 h. Potency, µM (highest dose often 115 µM), usual class: inhibitors. 94,000 tested, 6.6% active. AID 1345083; note: nearly all actives have a fitted effect of over 60% in size
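250 HEK 293 cells/well; compound by pintool; incubated 48 or 72 hr at 37 degree Celsius; CellTiter-Glo added, 10 min RT, luminescence imaged.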
A number is an active result; – = inactive; ? = inconclusive; · = no result shown; ! = not active in a repeat; [ ] = dose if it differs, or a comment. Unless noted, calls come from the whole dose curve; as a rule, active = well fitted curve in the direction sought with a large enough effect; inconclusive = small, poorly fitted or top-dose-only effect, or another doubt; inactive = no such curve, though single readings can be large; an effect the other way counts as inactive or inconclusive.

SMILES	NIH3T3 tox	GPT2 inhibitor	Luciferase inh	hNpr1 antagonist	HEK293 tox
O=[S+]1([O-])NCC2(CCN(Cc3ccccc3C(F)(F)F)CC2)Nc2ccccc21	–	–	–	–	?
CC(C)N1[N]C(=C2C=c3cc(O)ccc3=N2)c2c(N)ncnc21	·	0.61µM	·	·	·
COc1ccc(C2Cn3nnc(-c4noc(CC5CCCCC5)n4)c3CO2)cc1 (stereo not drawn)	–	–	–	–	–
CN(C)CCNC(=O)c1nc2nc(-c3ccccc3)c(-c3ccc(Cl)cc3)cc2n1C	25µM	–	–	–	40µM
CSCCNC(=O)C1CCCN(c2nccc(Nc3ccccc3F)n2)C1 (stereo not drawn)	25.1µM	–	·	·	?
O=C(O)c1cccc(CN2C(=O)/C(=C(\c3ccccc3)c3ccc(Cl)cc3)c3ccccc32)c1	·	–	·	·	·
CC(=O)NC[C@@H]1C=C(C)[C@H](Cc2nc3ccccc3[nH]2)C[C@H]1C(C)C	?	–	–	–	?
COCCC(=O)N1CCc2nc(N3CCN(C)CC3)sc2C1	–	–	–	–	–
COc1ccccc1Nc1ccnc(N2CCCC(C(=O)NCc3ccc(Cl)cc3)C2)n1 (stereo not drawn)	?	–	·	·	11.2µM
CCCCCC(=O)N1C[C@@H](C(=O)OCC)[C@@H]2Oc3c(C)cccc3[C@@H]21	?	·	·	·	–
CN1C[C@@H](NC(=O)c2ccccn2)C[C@H]1c1nc(-c2ccc(Cl)cc2)no1	?	?	71µM	–	89µM
CC(C)NC(=O)c1cn2cc(-c3cccnc3)sc2n1	?	–	·	·	?
COC(=O)CNC(=O)c1nc2cccnc2n(CC(C)C)c1=O	–	–	·	·	–
COc1ccc(C(=O)N[C@H]2C[C@@H](Cc3cc(COc4ccccc4)on3)C2(C)C)cc1	28µM	–	–	?	?
Cc1ccncc1C(=O)N1CCC(N2CC3(CCCCC3)C2c2ccncc2)CC1 (stereo not drawn)	–	–	·	·	–
CCOc1cc(C(=O)NC2CCN(c3cc(-c4ccc(F)cc4)[nH]n3)CC2)cc(OCC)c1OCC	?	–	–	–	?
CCCCc1ccc(NC(=O)CN2C(=O)NC(c3ccc(Cl)cc3)C3=C2COC3=O)cc1 (stereo not drawn)	20µM	–	–	–	20µM
CCNC(=O)N[C@H]1C[C@@H](Cc2cc(COc3ccccc3)on2)C1(C)C	?	–	–	–	89µM
Cc1noc(-c2cccn3c(CNC(=O)c4cccc(F)c4)nnc23)n1	–	–	–	–	–
CCc1ccc(C(=O)N2CCC(N3C(=O)CCC3C(=O)NCc3ccccc3)CC2)cc1 (stereo not drawn)	–	–	–	–	–
Cc1cc(NC(=O)C2CCN(C(=O)c3ncn4c3COC(c3ccc(F)cc3)C4)CC2)ccc1F (stereo not drawn)	–	–	22.4µM	–	–
Cc1nc(-c2cccc(Cl)c2)n(CC(=O)Nc2cccc(C(C)C)c2)c(=O)c1CCO	25.1µM	–	–	–	?
CCC(C)NC(=O)c1cc(-c2cccc(OC)c2)nc2c1cnn2C (stereo not drawn)	?	·	·	·	100µM!
CCOC(=O)[C@H]1[C@@H](O)C(=O)N(Cc2ccccc2)C12CCN(C(=O)C(C)C)CC2	?	·	·	·	–
CC1(C)[C@H]2CC[C@@H](CNC(=O)c3ccccc3)[C@@H]1C2	?	–	–	–	?
SMILES	NIH3T3 tox	GPT2 inhibitor	Luciferase inh	hNpr1 antagonist	HEK293 tox
COc1ccc(Nc2cnc3ccc(-c4ccccc4)nn23)cc1OC	?	?	–	–	63µM
Cc1ccc(C(=O)N[C@H]2CO[C@H]3[C@@H]2OC[C@@H]3Nc2nccc(-c3ccc4c(c3)OCO4)n2)cc1	?	?	–	–	?
Cc1noc2c(NCC3CCOCC3)cc(-c3ccc(Cl)cc3)nc12	?	–	–	–	100µM
O=C(NCCCc1ccccc1)C1CCCN(c2nccc(Nc3ccccc3F)n2)C1 (stereo not drawn)	31.6µM	–	·	·	?
CCCC(=O)N1Cc2ccccc2CC2(CCCCN2Cc2ccccn2)C1 (stereo not drawn)	?	–	·	·	?
Cn1ncc2c(C(=O)NCc3cccc(Cl)c3)cc(C(C)(C)C)nc21	?	–	·	·	50µM
CN(C)[S+](=O)([O-])c1ccc2c(c1)OCCN(Cc1cccc(F)c1F)C2	?	–	–	–	?
COc1cccc(-c2cc(C(=O)N3CCC(Cc4ccccc4)CC3)c3cnn(C)c3n2)c1	?	·	·	·	45µM
